Laboratory results as given in PubChem BioAssay (NCATS).
Inconclusive results are not listed. Active and inactive are the calls of the source. Unless noted, the call rests on the fitted dose curve; in most records, active means well fitted curve in either direction with a large enough effect (not every such curve was filed as active); inconclusive means small, poorly fitted or top-dose-only effect, or another doubt; inactive means flat fitted curve, though single readings scatter.

Assays:
[1] = AP1 Signaling Pathway (AID 357); conditions: ME-180 AP-1-bla reporter, EGF-induced, beta-lactamase ratio, 5 h; at 7.69 µM (top of the series) unless noted;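 further: ME-180 reporter cells stimulated with EGF at its EC50 level; on the % scale 0 is the no-effect control and ±100 the full control effect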
Summary of the method: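 In this screen, ME-180 cells in Opti-MEM with 0.5% dialyzed FBS received EC50 EGF and compound titrations for 5 h. AP-1 reporter beta-lactamase was detected via CCF4 ratio, giving AC50 for positive and negative modulators.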

[2] = target: Cytochrome P450 1A2 (Homo sapiens) (UniProt P05177); experiment: p450-cyp1a2 (AID 410; calls by dose curve; further: potency means the concentration at half of the fitted maximal effect;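 on activity change, negative = inhibition: -100% = full effect of reference inhibitor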)
Cytochrome P450 1A2 (Homo sapiens), sequence (P05177 whole entry, looked up): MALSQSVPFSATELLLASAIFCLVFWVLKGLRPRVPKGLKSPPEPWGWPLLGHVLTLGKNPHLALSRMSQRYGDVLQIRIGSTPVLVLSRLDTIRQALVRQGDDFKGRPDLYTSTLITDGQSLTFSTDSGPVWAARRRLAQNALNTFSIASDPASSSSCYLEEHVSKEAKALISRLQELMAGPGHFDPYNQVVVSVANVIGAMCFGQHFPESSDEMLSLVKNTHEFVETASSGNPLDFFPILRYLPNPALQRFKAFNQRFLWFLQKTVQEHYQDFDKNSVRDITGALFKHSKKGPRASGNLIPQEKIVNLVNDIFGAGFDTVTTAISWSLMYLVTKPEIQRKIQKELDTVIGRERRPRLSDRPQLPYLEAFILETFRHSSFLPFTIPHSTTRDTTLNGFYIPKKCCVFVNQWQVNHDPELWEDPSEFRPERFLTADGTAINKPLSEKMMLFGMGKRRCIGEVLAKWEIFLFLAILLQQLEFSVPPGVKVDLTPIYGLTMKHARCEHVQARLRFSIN
Summary of the method: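 Human CYP1A2 (20nM) demethylated Luciferin-ME at its Km (100uM) in 100mM KPO4. After 10 min compound preincubation, NADPH regeneration ran the reaction 60 min at room temperature. Luciferin was read by luminescence, normalized to 57 uM furafylline.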

[3] = Stat Signaling Pathway (AID 446); conditions: ME-180 SIE beta-lactamase reporter, IL-6 stimulated, 5 h; at 7.69 µM (top of the series) unless noted;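 further: ME-180 cervical cancer cells given 40 pM IL-6 alongside compound; SIE-controlled beta-lactamase reporter measured as 460/530 nm FRET emission ratio; on the % scale 0 is the no-effect control and ±100 the full control effect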
Summary of the method: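 IL-6/STAT signaling read in ME-180 cells via an SIE beta-lactamase reporter. Stimulus was 40 pM IL-6 (its AC50) for 5 hrs, so both activation and inhibition register.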

[4] = target: Glucocorticoid receptor (Homo sapiens) (UniProt P04150); experiment: GR-GFP Redistribution (AID 450;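 active means compounds whose dose series gives a full or clear partial fitted curve of increased nuclear translocation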; further: potency means the concentration at half of the fitted maximal effect); conditions: U2OS GR-GFP nuclear translocation, laser cytometry, 2 h
Glucocorticoid receptor (Homo sapiens), sequence (P04150 whole entry, looked up, the tested form may be a part): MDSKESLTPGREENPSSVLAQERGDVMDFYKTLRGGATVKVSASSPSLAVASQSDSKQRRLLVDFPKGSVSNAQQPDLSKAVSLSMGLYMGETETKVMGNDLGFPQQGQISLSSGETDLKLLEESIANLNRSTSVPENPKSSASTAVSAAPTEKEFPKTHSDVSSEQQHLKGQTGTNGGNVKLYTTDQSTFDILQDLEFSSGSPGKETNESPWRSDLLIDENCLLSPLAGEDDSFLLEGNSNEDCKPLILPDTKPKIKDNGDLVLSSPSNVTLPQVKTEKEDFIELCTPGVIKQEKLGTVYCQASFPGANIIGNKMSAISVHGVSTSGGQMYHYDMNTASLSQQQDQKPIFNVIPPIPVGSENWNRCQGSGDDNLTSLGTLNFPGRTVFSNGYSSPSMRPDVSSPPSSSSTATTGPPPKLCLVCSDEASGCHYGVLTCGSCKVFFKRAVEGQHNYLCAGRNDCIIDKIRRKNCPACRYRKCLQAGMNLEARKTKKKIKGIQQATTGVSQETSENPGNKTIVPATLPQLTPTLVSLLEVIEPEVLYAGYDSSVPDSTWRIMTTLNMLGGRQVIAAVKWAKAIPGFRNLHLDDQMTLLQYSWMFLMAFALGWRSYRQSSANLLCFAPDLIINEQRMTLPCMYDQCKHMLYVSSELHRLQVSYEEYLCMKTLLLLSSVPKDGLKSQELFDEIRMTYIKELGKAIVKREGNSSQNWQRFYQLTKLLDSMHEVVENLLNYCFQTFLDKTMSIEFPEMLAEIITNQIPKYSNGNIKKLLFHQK

[5] = target: Mitogen-activated protein kinase 10 (Mus musculus) (UniProt Q61831); experiment: JNK3 AlphaScreen Assay (AID 530);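 further: kinase came from lysate of stimulated human HepG2 cells; signal reports phosphorylation of biotinylated GST-cJun 1-79 at Ser73 with 10 µM ATP; on the % scale 0 is the no-effect control and ±100 the full control effect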
Summary of the method: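 qHTS format: compounds tested as titrations against IL-1beta/TNF-alpha-activated HepG2 lysate JNK3 with biotin-GST-cJun substrate and 10 uM ATP at room temperature. Loss of anti-phospho-cJun AlphaScreen signal indicates inhibition.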

[6] = target: 3',5'-cyclic-AMP phosphodiesterase 4B (Homo sapiens) (UniProt Q07343); experiment: qHTS Assay for Inhibitors of PDE-IV (AID 607; active means well fitted activation curve with a large enough effect in the main read-out, with a control signal flat, not every such curve was filed as active; further: % of control where 0% means no effect)
3',5'-cyclic-AMP phosphodiesterase 4B (Homo sapiens), sequence (Q07343 whole entry, looked up): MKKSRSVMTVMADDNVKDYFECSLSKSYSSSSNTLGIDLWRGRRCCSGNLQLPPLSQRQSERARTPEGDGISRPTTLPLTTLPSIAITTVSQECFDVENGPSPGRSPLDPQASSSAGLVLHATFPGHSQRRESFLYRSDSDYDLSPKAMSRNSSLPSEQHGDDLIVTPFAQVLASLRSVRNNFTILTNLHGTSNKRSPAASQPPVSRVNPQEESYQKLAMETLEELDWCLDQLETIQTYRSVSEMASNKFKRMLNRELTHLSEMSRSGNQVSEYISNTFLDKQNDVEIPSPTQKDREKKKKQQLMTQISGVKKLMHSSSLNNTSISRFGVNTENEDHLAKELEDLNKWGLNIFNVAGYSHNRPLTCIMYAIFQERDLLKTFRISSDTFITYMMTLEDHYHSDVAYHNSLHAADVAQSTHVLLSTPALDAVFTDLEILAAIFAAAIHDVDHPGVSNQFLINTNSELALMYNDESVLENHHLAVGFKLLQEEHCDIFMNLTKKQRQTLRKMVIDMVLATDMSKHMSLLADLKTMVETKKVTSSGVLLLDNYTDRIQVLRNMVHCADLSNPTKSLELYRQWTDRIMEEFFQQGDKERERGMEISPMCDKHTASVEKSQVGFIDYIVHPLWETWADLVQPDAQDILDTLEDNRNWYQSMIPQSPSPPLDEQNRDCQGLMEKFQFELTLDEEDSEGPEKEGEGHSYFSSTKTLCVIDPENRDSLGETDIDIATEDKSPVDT
Summary of the method: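 Live HEK293 cells with a modified cyclic nucleotide-gated (CNG) channel report intracellular cAMP via membrane-potential dye fluorescence (ex 535/em 590 nm). Endogenous PDE-IV was targeted. Compounds were tested at up to 22.9 uM final; RO 20-1724 100 uM served as control.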

[7] = qHTS Assay for Identification of Small Molecule Agonists for Hypoxia Response Element Signaling Pathway (AID 914; active means well fitted activation curve with a large enough effect in the signal ratio, with a control signal flat, not every such curve was filed as active; the % refers to the signal ratio; further: % of control where 0% means no effect); conditions: ME-180 (cervical carcinoma) HRE-bla reporter, beta-lactamase ratio, CoCl2, 17 h; hits give high values
Summary of the method: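 Cells were plated overnight, pin-dosed with compound in a titration series, co-stimulated with EC50 CoCl2 and incubated 17 hours at 37 degrees Celsius. CCF4 substrate was then loaded, and AC50 values came from the 460nm/530nm ratio.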

[8] = target: Tyrosyl-DNA phosphodiesterase 1 (Homo sapiens) (UniProt Q9NUW8); experiment: Confirmation Assay for Inhibitors of Tyrosyl-DNA Phosphodiesterase (TDP1) (AID 489007; active means well fitted curve in the direction sought with a large enough effect; an effect the other way counts as inactive or inconclusive; further: potency means the concentration at half of the fitted maximal effect; nearly all actives have a fitted effect of over 40% in size); conditions: recombinant human TDP1 enzymatic activity, dose-response
Tyrosyl-DNA phosphodiesterase 1 (Homo sapiens), sequence (Q9NUW8 whole entry, looked up): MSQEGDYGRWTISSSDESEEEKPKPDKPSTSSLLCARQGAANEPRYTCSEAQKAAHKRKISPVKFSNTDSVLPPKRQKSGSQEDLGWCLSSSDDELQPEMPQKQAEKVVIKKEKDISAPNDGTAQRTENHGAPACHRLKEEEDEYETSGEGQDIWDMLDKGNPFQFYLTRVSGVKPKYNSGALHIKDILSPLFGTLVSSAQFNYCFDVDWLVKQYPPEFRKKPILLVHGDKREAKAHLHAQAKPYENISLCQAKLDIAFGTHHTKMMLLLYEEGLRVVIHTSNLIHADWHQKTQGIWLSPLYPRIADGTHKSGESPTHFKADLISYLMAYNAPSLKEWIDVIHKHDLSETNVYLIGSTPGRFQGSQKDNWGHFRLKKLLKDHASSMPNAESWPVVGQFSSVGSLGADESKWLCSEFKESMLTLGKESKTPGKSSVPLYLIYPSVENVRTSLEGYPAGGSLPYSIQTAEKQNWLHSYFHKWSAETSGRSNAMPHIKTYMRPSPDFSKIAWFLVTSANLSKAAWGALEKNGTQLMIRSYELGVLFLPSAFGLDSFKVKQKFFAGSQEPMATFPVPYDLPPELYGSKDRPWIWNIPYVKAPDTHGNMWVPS
Summary of the method: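 Recombinant E. coli-expressed Tdp1 (1 nM final) was preincubated with compounds 15 min at room temperature, then reacted 5 min with 15 nM 5'-biotin/3'-phosphotyrosine-FITC DNA substrate; cleavage read as loss of AlphaScreen signal (10 ug/ml beads, 10 min).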

[9] = target: Glucocorticoid receptor (Homo sapiens) (UniProt P04150); experiment: GR-EFC Redistribution (AID 451; calls by dose curve; further: potency means the concentration at half of the fitted maximal effect); conditions: CHO-K1 GR-EFC translocation, beta-gal luminescence, 2 h
Summary of the method: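 CHO-K1 cells expressing nuclear EA and GR-ED fragments of b-gal; compounds titrated up to 46 uM final, 2 h at 37 C. GR nuclear translocation read as complemented b-gal luminescence after 1 h RT detection.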

[10] = target: Guanine nucleotide-binding protein G(i) subunit alpha-1 (Homo sapiens) (UniProt P63096); experiment: qHTS Assay for Inhibitors of RGS12 GoLoco Motif Activity (Green Fluorophore) (AID 879; active means well fitted curve in the direction sought with a large enough effect; an effect the other way counts as inactive or inconclusive;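 further: 0% = labeled peptide with Gαi1 and full inhibition = labeled peptide alone without protein; negative values mean loss of peptide binding seen as reduced polarization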)
Guanine nucleotide-binding protein G(i) subunit alpha-1 (Homo sapiens), sequence (P63096 whole entry, looked up): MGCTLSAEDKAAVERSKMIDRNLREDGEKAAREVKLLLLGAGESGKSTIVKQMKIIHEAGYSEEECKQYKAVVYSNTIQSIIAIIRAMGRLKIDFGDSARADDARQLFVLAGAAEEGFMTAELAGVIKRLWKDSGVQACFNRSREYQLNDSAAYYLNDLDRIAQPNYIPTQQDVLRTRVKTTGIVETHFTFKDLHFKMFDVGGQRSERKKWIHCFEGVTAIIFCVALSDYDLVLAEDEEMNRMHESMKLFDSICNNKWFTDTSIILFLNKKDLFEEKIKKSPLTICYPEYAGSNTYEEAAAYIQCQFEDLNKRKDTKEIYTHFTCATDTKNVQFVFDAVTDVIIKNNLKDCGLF
Summary of the method: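 Fluorescence polarization assay: 50 nM Gαi1 with 10 nM FITC-labeled RGS12 GoLoco peptide in 10 mM Tris pH 7.5, 150 mM NaCl, 0.1 mM GDP, 0.05% NP40, 10 min at room temperature with compound.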

[11] = target: Muscarinic acetylcholine receptor M1 (Rattus norvegicus) (UniProt P08482); experiment: qHTS Assay for Antagonists of Acetylcholine Muscarinic M1 Receptor: Measurement of IP-One Response (AID 944; active means well fitted curve in the direction sought with a large enough effect; an effect the other way counts as inactive or inconclusive; further: nearly all actives have a fitted effect of over 75% in size)
Summary of the method: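 CHO cells expressing rat M1 receptor, recovered overnight, were pre-incubated 10 min with compound, then stimulated 30 min with carbachol at EC80 (200 nM) in LiCl-containing buffer, pH 7.4. IP1 accumulation was read by HTRF (620/665 nm).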

[12] = target: Pyruvate kinase (Leishmania mexicana) (UniProt Q27686); experiment: qHTS Validation Assay for Inhibitors of Leishmania Mexicana Pyruvate Kinase (AID 945; active means well fitted curve in the direction sought with a large enough effect; an effect the other way counts as inactive or inconclusive;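 further: 0% = DMSO only neutral control wells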)
Pyruvate kinase (Leishmania mexicana), sequence (Q27686 2-499 E452W): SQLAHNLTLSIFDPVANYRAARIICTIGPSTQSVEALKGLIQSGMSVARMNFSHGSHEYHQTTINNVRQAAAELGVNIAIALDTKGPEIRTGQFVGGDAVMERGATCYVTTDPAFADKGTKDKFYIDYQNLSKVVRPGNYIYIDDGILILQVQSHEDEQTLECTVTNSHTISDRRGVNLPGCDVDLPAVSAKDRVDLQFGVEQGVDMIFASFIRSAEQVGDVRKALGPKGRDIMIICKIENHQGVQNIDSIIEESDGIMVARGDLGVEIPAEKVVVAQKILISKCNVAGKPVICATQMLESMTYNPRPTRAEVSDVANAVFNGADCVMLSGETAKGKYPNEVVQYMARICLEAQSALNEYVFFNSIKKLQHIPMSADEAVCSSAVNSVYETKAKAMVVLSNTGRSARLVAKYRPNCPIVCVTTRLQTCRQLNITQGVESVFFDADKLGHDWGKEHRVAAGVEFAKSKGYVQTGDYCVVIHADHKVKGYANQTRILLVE
Summary of the method: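 The enzyme is a highly purified E451W mutant of LmPYK used at 0.2 nM. It converts 0.5 mM PEP and 0.1 mM ADP over 1 h at room temperature; product ATP is quantified by luciferase luminescence relative to DMSO controls.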

[13] = target: Pyruvate kinase PKM (Homo sapiens) (UniProt P14618); experiment: qHTS Assay for Activators of Human Muscle Pyruvate Kinase (AID 954; active means well fitted curve in the direction sought with a large enough effect, not every such curve was filed as active;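 further: 0% = uninhibited enzyme and -100% = no enzyme or full thiadiazolimine inhibition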)
Summary of the method: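 Enzyme was run at intermediate activity so both inhibitors and activators could be detected. ATP formed from ADP and PEP by 0.1 nM human PKM2 during a 1 h room-temperature incubation was quantified by coupled luciferase luminescence.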

[14] = target: Alpha-galactosidase (Coffea arabica) (UniProt Q42656); experiment: Counterscreen for Glucocerebrosidase Inhibitors: qHTS Assay for Coffee Bean alpha-Galactosidase at pH 4.5 (AID 957; active means well fitted curve in the direction sought with a large enough effect; an effect the other way counts as inactive or inconclusive;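 further: plate controls were enzyme alone for no effect and no enzyme for full effect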)
Alpha-galactosidase (Coffea arabica), sequence (Q42656 whole entry, looked up): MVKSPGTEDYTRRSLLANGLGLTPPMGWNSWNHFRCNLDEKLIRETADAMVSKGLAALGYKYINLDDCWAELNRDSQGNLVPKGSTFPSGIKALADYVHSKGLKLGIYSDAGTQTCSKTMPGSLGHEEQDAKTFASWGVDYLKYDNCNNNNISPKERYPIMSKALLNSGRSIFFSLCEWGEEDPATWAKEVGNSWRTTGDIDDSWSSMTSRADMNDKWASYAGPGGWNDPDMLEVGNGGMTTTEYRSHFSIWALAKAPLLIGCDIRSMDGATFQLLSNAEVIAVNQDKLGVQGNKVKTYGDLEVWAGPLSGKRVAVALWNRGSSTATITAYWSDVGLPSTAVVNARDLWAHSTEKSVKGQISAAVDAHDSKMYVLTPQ
Summary of the method: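 Green coffee bean enzyme (2 nM final) was incubated with compounds (0.7 nM to 77 uM) and 4-methylumbelliferyl alpha-D-galactopyranoside (80 uM final) in 50 mM citric acid, 0.005% Tween-20, pH 4.5, 20 min at room temperature; AC50 from Hill fits.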

[15] = target: Alpha-galactosidase A (Homo sapiens) (UniProt P06280); experiment: Counterscreen for Glucocerebrosidase Inhibitors: qHTS Assay for Human alpha-Galactosidase at pH 4.5 (AID 992; active means well fitted curve in the direction sought with a large enough effect; an effect the other way counts as inactive or inconclusive; further: 0% is about no effect)
Alpha-galactosidase A (Homo sapiens), sequence (P06280 whole entry, looked up): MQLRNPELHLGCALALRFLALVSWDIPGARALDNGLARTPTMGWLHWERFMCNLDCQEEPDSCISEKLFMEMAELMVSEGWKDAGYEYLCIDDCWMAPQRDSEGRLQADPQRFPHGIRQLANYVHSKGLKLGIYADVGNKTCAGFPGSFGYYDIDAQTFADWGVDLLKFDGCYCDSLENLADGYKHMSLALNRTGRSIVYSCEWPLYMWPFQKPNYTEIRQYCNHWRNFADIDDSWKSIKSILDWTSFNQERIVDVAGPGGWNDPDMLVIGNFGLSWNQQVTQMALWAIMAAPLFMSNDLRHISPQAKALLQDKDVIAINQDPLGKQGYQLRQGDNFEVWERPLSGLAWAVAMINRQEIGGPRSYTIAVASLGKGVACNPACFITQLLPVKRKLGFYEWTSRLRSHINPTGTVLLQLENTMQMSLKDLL
Summary of the method: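 Read-out is 4-methylumbelliferone fluorescence (365 nm excitation, 440 nm emission) after a pH 10 NaOH/glycine stop. Reactions held 2 nM enzyme and 80 uM substrate at pH 4.5 for 20 min at room temperature.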

[16] = target: alpha-glucosidase (Oryza sativa, rice) (UniProt Q653V4); experiment: Counterscreen for Glucocerebrosidase Inhibitors: qHTS Assay for Rice alpha-Glucosidase at pH 5.0 (AID 997; active means well fitted curve in the direction sought with a large enough effect; an effect the other way counts as inactive or inconclusive;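 further: 0% = full activity with enzyme and -100% = basal without enzyme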)
Summary of the method: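 Rice alpha-glucosidase (4 nM final) with 400 uM 4-methylumbelliferyl-alpha-D-glucopyranoside in citrate buffer pH 5.0, 20 min at room temperature, stopped at pH 10; fluorescence 365/440 nm, compounds 0.7 nM–77 uM, AC50 from Hill fits.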

[17] = target: Alpha-galactosidase (Coffea arabica) (UniProt Q42656); experiment: Counterscreen for Glucocerebrosidase Inhibitors: qHTS Assay for Coffee Bean alpha-Galactosidase at pH 5.9 (AID 998; active means well fitted curve in the direction sought with a large enough effect; an effect the other way counts as inactive or inconclusive;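 further: plate controls were uninhibited enzyme for no effect and no-enzyme basal signal for full effect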)
Summary of the method: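 Green coffee bean enzyme (2 nM) with 4-methylumbelliferyl alpha-D-galactopyranoside (80 uM) in 50 mM citric acid, 0.005% Tween-20, pH 5.9, 20 min at room temperature; compounds 0.7 nM–77 uM. Stopped at pH 10, fluorescence Ex365/Em440; Hill-fit AC50.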

[18] = target: Cytochrome P450 2C19 (Homo sapiens) (UniProt P33261); experiment: qHTS Assay for Inhibitors and Substrates of Cytochrome P450 2C19 (AID 899; active means well fitted curve in the direction sought with a large enough effect; an effect the other way counts as inactive or inconclusive; further: on the % scale 0 is the no-effect control and ±100 the full control effect; nearly all actives have a fitted effect of over 60% in size)
Cytochrome P450 2C19 (Homo sapiens), sequence (P33261 whole entry, looked up): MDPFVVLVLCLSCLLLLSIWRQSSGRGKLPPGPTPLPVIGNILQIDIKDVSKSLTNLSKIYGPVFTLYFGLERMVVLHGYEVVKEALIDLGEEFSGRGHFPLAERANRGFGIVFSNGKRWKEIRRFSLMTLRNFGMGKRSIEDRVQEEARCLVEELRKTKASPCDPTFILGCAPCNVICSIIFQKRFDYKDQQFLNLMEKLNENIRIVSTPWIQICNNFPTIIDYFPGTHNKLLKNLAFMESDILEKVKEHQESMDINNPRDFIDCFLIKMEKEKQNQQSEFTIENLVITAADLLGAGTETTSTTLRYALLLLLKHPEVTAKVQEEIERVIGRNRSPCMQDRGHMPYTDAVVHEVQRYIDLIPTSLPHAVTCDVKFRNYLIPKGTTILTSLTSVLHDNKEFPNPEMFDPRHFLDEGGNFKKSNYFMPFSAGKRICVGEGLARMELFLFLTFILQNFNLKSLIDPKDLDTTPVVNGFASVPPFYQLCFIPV
Summary of the method: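 5 nM human CYP2C19 with 10uM Luciferin-H EGE (at KM) in 50mM KPO4, compound preincubated 10 min at 37C, then NADPH regeneration for 60 min at 37C. Luciferin read by luminescence after detection reagent; normalized to 57uM ketoconazole as full inhibition.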

[19] = NFAT Signaling Pathway (AID 444); conditions: Jurkat NFAT-bla M1, carbachol, beta-lactamase ratio, 5 h; at 7.69 µM (top of the series) unless noted;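 further: carbachol stimulus at about its EC50 of 1 µM final; on the % scale 0 is the no-effect control and ±100 the full control effect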
Summary of the method: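 Jurkat cells with NFAT-driven β-lactamase reporter and co-expressed M1 receptor, stimulated with carbachol (final 1 uM, ~EC50), compound titration, 5 h at 37 °C. CCF4 loaded 1 h at RT; 460/530 nm ratio gave %activity and AC50.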

[20] = target: Ubiquitin carboxyl-terminal hydrolase 1 (Homo sapiens) (UniProt O94782); experiment: Inhibitors of USP1/UAF1: Pilot qHTS (AID 504865; active means well fitted curve in the direction sought with a large enough effect; an effect the other way counts as inactive or inconclusive;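 further: rhodamine fluorescence freed from ubiquitin-rhodamine substrate followed over time; top concentration of the series differs between compounds; on the % scale 0 is the no-effect control and ±100 the full control effect; nearly all actives have a fitted effect of over 35% in size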)
Summary of the method: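 USP1/UAF1 complex (1nM) preincubated with compound 15 min at room temperature, then Ub-Rho substrate (150nM final) added. Fluorescence read kinetically at 480/540 nm, 6 reads every 60 seconds. Buffer: 50mM HEPES pH 7.8, 0.5mM EDTA, 0.1 mg/ml BSA, 1mM TCEP, 0.01% Tween-20.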

O=[N+]([O-])c1cc(-c2ccc([As](=O)(O)O)cc2)ccc1[As](=O)(O)O
active: Potency [8] 89.1 µM
inactive: activity change, negative = inhibition [1] 3.12% | activity change, negative = inhibition [2] -10.9% [at 2.29 µM] | activity, negative = inhibition [3] 1.81% | Potency [4] > 46 µM | activity change, negative = inhibition [5] 2.81% [at 11.4 µM] | outcome [6] | activation [7] 1.51%

N[C@H](Cc1ccc(N(CCCl)CCCl)cc1)C(=O)O
inactive: activity change, negative = inhibition [1] 23.8% [at 38 µM] | activity, negative = inhibition [3] 4.88% [at 38 µM] | Potency [9] > 46 µM | Potency [5] | outcome [6] | outcome [10] | Potency [11] | outcome [12] | outcome [13] | outcome [14] | outcome [15] | outcome [16] | outcome [17]
active: Potency [2] 15.8 µM

C[C@@]12CC[C@H](O)C[C@@H]1CC[C@@H]1[C@@H]2CC[C@@]2(C)[C@@H](C3=CC(=O)OC3)[C@H](O)C[C@]12O
inactive: activity change, negative = inhibition [1] 15.5% | activity, negative = inhibition [3] 8.74% | Potency [9] > 9.22 µM | activity change, negative = inhibition [5] 1.8% [at 11.4 µM] | outcome [6] | Potency [18]

CC[C@@H]1CN2CCc3cc(OC)c(OC)cc3[C@H]2C[C@@H]1C[C@@H]1NCCc2cc(O)c(OC)cc21
active: activity change, negative = inhibition [1] -117% [at 17.2 µM] | activity change, negative = inhibition [19] -126% [at 17.2 µM] | activity, negative = inhibition [3] -100% [at 17.2 µM]
inactive: Potency [9] > 20.6 µM | Potency [20]

C1C[C@@H]2CN(CCCN3CCOCC3)[C@@H](C1)O2
inactive: activity change, negative = inhibition [1] -6.14% | Potency [2] | activity, negative = inhibition [3] 11.7% | Potency [9] > 9.22 µM | activity change, negative = inhibition [5] 4.78% [at 11.4 µM] | outcome [6]

C[C@@]12CC[C@H](O[C@@H]3O[C@H](CO)[C@@H](O)[C@H](O)[C@@H]3O)C[C@@H]1CC[C@H]1[C@H]2CC[C@@]2(C)[C@@H](C3=CCOC3=O)CC[C@]12O
inactive: activity change, negative = inhibition [1] -9.15% | Potency [2] | activity, negative = inhibition [3] 12.3% | Potency [4] > 46 µM | Potency [9] > 9.22 µM | activity change, negative = inhibition [5] 8.37% [at 11.4 µM] | outcome [6]
